Results as given in PubChem BioAssay.
Values without a mark were called inactive. For some assays here: Results with a measured potency or affinity are listed apart. Calls of active or inactive are those of the source. Unless noted, no rule for the calls is given here.

Legend:
[1] = antimalarial activity against Dd2 strain (AID 2302;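 active = growth inhibition above 50% at the single 2 µM test dose, taken to imply half-maximal potency below 2 µM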;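 also: 0% = DMSO untreated growth and 100% = chloroquine plus artemisinin killed control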); details: P. falciparum Dd2 in RBCs, LDH growth readout, 72 h; at 2 µM; active compounds read high
[2] = human hepatoma cell viability loss – ATP luminescence, cytotoxicity control for P. falciparum antimalarial project, primary screen (AID 2303;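 active = inhibition above 50%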;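 also: 0% = DMSO wells and 100% = digitonin-killed cells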); details: HepG2 viability, 24-48 h, at 10 µM, active compounds read high
[3] = molecular target: L-lactate dehydrogenase (Plasmodium falciparum (isolate CDC / Honduras)) (UniProt Q27743); assay: PfLDH activity inhibition – cell lysate, 3D7 strain, counter-screen for P. falciparum growth inhibition project (AID 2304);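 also: 0% = vehicle and 100% = reference inhibitor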; details: P. falciparum 3D7 crude extract, LDH APAD/NBT absorbance; at 2 µM; active compounds read high
[4] = inhibition of 3D7 malaria parasite growth – strain 3D7 (AID 2306);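 also: 0% = DMSO wells and 100% = chloroquine plus artemisinin control wells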; details: P. falciparum 3D7 erythrocytic growth, LDH absorbance, 72 h; at 2 µM; active compounds read high
[5] = molecular target: Calcium-dependent protein kinase 1 (Plasmodium falciparum (isolate 3D7)) (UniProt P62344); assay: PfCDPK1 kinase inhibitors, biochemical, TCAMS library (AID 1159585; cut-off not given, nearly all actives have IC50 up to about 0.98 µM;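 also: inhibitors leave more ATP so luminescence rises with inhibition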); details: recombinant PfCDPK1, Kinase-Glo ATP depletion luminescence
[6] = molecular target: Plasmodium falciparum protein kinase 6 (PK6, PF3D7_1337100) (UniProt Q8IDW1); assay: PfPK6 kinase inhibitors, biochemical, TCAMS library (AID 1159586); details: recombinant PfPK6, Kinase-Glo ATP depletion luminescence
[7] = molecular target: Protein kinase 7 (PK7), Plasmodium falciparum 3D7 (PF3D7_0213400) (UniProt Q7YTF7); assay: inhibition of Plasmodium PK7 catalytic activity – biochemical, TCAMS antimalarial set, Kinase-Glo luminescence (AID 1159587); details: recombinant PfPK7, Kinase-Glo ATP depletion luminescence
[8] = molecular target: Calcium-dependent protein kinase 4 (Plasmodium falciparum (isolate 3D7)) (UniProt Q8IBS5); assay: PfCDPK4 kinase inhibitors, biochemical, TCAMS library (AID 1159588; cut-off not given, nearly all actives have IC50 up to about 0.91 µM); details: recombinant PfCDPK4, Kinase-Glo ATP depletion luminescence
Sequence of Calcium-dependent protein kinase 4 (Plasmodium falciparum (isolate 3D7)) (Q8IBS5 whole entry, looked up): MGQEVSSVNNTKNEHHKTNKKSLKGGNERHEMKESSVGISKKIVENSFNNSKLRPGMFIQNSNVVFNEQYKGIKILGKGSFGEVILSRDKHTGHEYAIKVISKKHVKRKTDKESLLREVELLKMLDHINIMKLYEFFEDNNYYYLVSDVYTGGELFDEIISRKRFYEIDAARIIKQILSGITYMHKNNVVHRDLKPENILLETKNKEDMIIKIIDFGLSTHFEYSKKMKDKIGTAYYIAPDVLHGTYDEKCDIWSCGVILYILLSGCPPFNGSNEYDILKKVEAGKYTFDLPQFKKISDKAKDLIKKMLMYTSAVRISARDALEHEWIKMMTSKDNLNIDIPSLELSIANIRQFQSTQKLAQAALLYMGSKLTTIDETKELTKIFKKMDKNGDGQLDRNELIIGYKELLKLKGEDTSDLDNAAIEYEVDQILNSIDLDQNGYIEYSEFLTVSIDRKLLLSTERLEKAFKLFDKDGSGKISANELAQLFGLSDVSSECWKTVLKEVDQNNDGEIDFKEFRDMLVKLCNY

Sequence of Protein kinase 7 (PK7), Plasmodium falciparum 3D7 (PF3D7_0213400) (Q7YTF7 1-343): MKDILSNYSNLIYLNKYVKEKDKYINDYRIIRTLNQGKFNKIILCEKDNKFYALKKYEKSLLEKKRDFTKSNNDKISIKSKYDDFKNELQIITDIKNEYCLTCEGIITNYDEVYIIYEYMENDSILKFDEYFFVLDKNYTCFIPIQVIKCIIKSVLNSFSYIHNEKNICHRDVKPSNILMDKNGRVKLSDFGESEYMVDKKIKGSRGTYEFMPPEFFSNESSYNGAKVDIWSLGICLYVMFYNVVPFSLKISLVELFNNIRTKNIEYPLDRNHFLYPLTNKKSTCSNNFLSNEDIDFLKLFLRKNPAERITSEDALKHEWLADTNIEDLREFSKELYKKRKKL
Sequence of Plasmodium falciparum protein kinase 6 (PK6, PF3D7_1337100) (Q8IDW1 1-305): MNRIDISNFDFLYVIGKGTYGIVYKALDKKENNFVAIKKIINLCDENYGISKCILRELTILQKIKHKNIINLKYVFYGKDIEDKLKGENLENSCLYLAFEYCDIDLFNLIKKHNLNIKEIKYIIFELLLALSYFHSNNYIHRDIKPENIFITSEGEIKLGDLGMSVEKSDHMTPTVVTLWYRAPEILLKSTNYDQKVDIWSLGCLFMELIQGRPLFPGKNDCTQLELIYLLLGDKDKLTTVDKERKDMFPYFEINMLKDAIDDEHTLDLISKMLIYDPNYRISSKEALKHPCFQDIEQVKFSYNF
Sequence of L-lactate dehydrogenase (Plasmodium falciparum (isolate CDC / Honduras)) (Q27743 whole entry, looked up): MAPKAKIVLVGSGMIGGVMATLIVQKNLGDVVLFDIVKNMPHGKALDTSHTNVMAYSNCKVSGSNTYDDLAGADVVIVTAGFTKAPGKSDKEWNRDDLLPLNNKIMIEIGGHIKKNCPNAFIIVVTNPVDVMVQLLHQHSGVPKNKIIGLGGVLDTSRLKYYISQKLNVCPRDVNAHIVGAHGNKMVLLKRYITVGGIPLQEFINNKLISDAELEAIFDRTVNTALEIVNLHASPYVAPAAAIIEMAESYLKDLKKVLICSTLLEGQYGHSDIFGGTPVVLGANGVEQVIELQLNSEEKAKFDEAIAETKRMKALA
Sequence of Calcium-dependent protein kinase 1 (Plasmodium falciparum (isolate 3D7)) (P62344 whole entry, looked up): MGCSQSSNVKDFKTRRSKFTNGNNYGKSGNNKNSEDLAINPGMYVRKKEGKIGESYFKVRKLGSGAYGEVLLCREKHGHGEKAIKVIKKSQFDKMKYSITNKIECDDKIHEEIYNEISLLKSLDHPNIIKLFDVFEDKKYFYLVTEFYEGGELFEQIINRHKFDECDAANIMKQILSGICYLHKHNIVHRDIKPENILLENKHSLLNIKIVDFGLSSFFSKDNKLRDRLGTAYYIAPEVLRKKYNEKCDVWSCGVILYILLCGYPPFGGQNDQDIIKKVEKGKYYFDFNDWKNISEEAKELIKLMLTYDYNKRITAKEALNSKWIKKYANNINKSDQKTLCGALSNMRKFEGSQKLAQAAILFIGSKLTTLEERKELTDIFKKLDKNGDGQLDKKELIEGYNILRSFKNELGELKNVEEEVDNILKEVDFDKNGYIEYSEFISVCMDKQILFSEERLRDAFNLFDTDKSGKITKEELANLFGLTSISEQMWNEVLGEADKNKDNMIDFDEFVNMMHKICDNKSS

| Structure (SMILES) | growth inhibition [1] | inhibition [2] | inhibition [3] [%] | growth inhibition [4] | outcome [5] | outcome [6] | outcome [7] | outcome [8] |
| --- | --- | --- | --- | --- | --- | --- | --- | --- |
| C[C@H](NC(=O)c1c(CN2CCN(C(=O)C(C)(C)C)CC2)c(-c2cccs2)nc2ccccc12)C1CCCCC1 | 62% (active) | 2% | 3 | 89% (active) | inactive | inactive | inactive | inactive |
| COCCOc1ccc(C(F)(F)F)cc1NC(=O)Cc1c(F)cccc1Cl | 74% (active) | 18% | 2 | 88% (active) | inactive | inactive | inactive | inactive |
| COc1ccc(-c2cccc(NC(=O)c3cccc(Cl)c3)c2)cc1CNC(C)C | 8% | 15% | -2 | 102% (active) | inactive | inactive | inactive | inactive |
| NCCCNc1nc(Nc2ccc(C(F)(F)F)cc2F)c2c(=O)[nH]ccc2n1 | 15% | 23% | -1 | 95% (active) | inactive | inactive | inactive | inactive |
| CCc1ccc(S(=O)(=O)Nc2ccc(CCN3CCC(N4CCCCC4)CC3)cc2)cc1 | 13% | 35% | -2 | 100% (active) | inactive | inactive | inactive | inactive |
| CC(C)NCc1ccc(-c2ccc(-c3nc4ccc(F)cc4[nH]3)cc2)cc1 | 100% (active) | 14% | -5 | 101% (active) | inactive | inactive | inactive | inactive |
| Oc1ccc(-c2cc(COc3ccccc3C(F)(F)F)c(C3=CCNCC3)cc2COc2ccccc2C(F)(F)F)cc1 | 62% (active) | 18% | 3 | 100% (active) | inactive | inactive | inactive | inactive |
| CN1CCC(NCc2cccc(-c3ccc(S(=O)(=O)NCCc4ccccn4)cc3)c2)CC1 | 1% | 10% | -1 | 95% (active) | inactive | inactive | inactive | inactive |
| S=C(NCCCCCN1CCC(c2c[nH]c3ccccc23)CC1)Nc1cccc(I)c1 | 14% | 69% (active) | -3 | 99% (active) | inactive | inactive | inactive | inactive |
| CCCCN(Cc1cnccc1-c1ccc(Br)cc1)c1ccc(C(O)(C(F)(F)F)C(F)(F)F)cc1 | 45% | 10% | 6 | 87% (active) | inactive | inactive | inactive | inactive |
| C=CCn1c(SCC(=O)Nc2cc(Cl)ccc2Cl)nc2sc(C)cc2c1=O | 96% (active) | 8% | 0 | 97% (active) | inactive | inactive | inactive | inactive |
| Cc1cccc2[nH]c(-c3cccc(-c4ccc(NC(=O)C(C)CN(C)C)cc4)c3)nc12 (stereo not given) | 100% (active) | 29% | -3 | 101% (active) | inactive | inactive | inactive | inactive |
| Cc1cc2c(NC(=O)NC3CCN(CCc4cccc(Cl)c4)CC3)cccc2cn1 | 27% | 12% | -5 | 100% (active) | inactive | inactive | inactive | inactive |
| NC(=NCc1ccc(Cl)c(Cl)c1)NC(=NCCCCCCN=C(NC(N)=NCc1ccc(Cl)c(Cl)c1)N1CCCCC1)N1CCCCC1 | 99% (active) | 6% | -5 | 100% (active) | inactive | inactive | inactive | inactive |
| Clc1ccccc1CN1CCC(NCc2cccc(-n3ccnc3)c2)CC1 | 43% | 6% | -3 | 101% (active) | inactive | inactive | inactive | inactive |
| COc1ccc(CCCCN2C(=O)C(c3ccccc3)(c3ccccc3)N=C2N)cc1 | 95% (active) | 40% | -2 | 97% (active) | inactive | inactive | inactive | inactive |
| O=C1CCCC1Sc1nc2ccccc2c(=O)n1-c1ccc(Cl)c(Cl)c1 (stereo not given) | 42% | 10% | 0 | 97% (active) | inactive | inactive | inactive | inactive |
| Cc1cccc(NC(=O)NC2CCN(CCCCCNC(=O)/C=C/c3ccc(Cl)c(Cl)c3)CC2)c1 | 21% | 34% | -3 | 101% (active) | inactive | inactive | inactive | inactive |
| Cc1cccc2[nH]c(-c3ccc(-c4ccc(CNCCCNS(C)(=O)=O)cc4)s3)nc12 | 4% | 13% | 3 | 99% (active) | inactive | inactive | inactive | inactive |
| Cc1cc(NN=CC=Cc2ccccc2)c2ccc(F)cc2n1 | 30% | 14% | -3 | 100% (active) | inactive | inactive | inactive | inactive |

| Structure (SMILES) | growth inhibition [1] | inhibition [2] | inhibition [3] [%] | growth inhibition [4] | outcome [5] | outcome [6] | outcome [7] | outcome [8] |
| --- | --- | --- | --- | --- | --- | --- | --- | --- |
| Cc1nc(N)nc(N)c1OCc1cccc2ccccc12 | 11% | 63% (active) | -1 | 96% (active) | inactive | inactive | inactive | inactive |
| COc1cc(NC(=O)c2cccs2)c(C(=O)NCc2ccc(C)cc2)cc1OC | 88% (active) | 3% | -2 | 93% (active) | inactive | inactive | inactive | inactive |
| Cc1ccccc1C(O)CNc1ccnc(Nc2cccc(C#N)c2)n1 (stereo not given) | 12% | 22% | 0 | 94% (active) | inactive | inactive | inactive | inactive |
| COc1ccc2nccc([C@@H](O)CN3CCC(NCc4nc5c([N+](=O)[O-])cccc5[nH]4)CC3)c2c1 | 84% (active) | 13% | -2 | 101% (active) | inactive | inactive | inactive | inactive |
| CN(c1ccc(F)cc1)S(=O)(=O)c1ccc(Cl)c(C(=O)Nc2cccc(C#N)c2)c1 | 58% (active) | 5% | -4 | 95% (active) | inactive | inactive | inactive | inactive |
| COc1cc2nc(Nc3ccc4c(ccn4Cc4ccccc4)c3)nc(Nc3ccc4c(ccn4Cc4ccccc4)c3)c2cc1OC | 80% (active) | -6% | 2 | 89% (active) | inactive | inactive | inactive | inactive |
| COc1ccc(NC(=O)[C@H](Cc2ccccc2)Nc2cc(C)nc(NCCc3ccccc3)n2)cc1 | 83% (active) | 6% | -1 | 98% (active) | inactive | inactive | inactive | inactive |
| NC(N)=NN=Cc1ccc2c(ccc3ccccc32)c1 | 68% (active) | 9% | 6 | 100% (active) | inactive | inactive | inactive | inactive |
| FC(F)(F)c1ccc2nc(-c3ccc(-c4ccc(CNCc5ccccc5)cc4)cc3)[nH]c2c1 | 96% (active) | 22% | -5 | 101% (active) | inactive | inactive | inactive | inactive |
| Nc1ccc2[nH]cc(C3CCN(CCC4CCN(C(=O)/C=C/c5ccc(Cl)c(Cl)c5)CC4)CC3)c2n1 | 78% (active) | 27% | 0 | 100% (active) | inactive | inactive | inactive | inactive |
| COc1ccc2nccc([C@@H](O)CN3CCC(NCc4cc5c(F)ccc(F)c5[nH]4)CC3)c2n1 | 76% (active) | 22% | -6 | 101% (active) | inactive | inactive | inactive | inactive |
| CC(Nc1nncc(-c2cccc(F)c2)n1)c1ccc(F)cc1 (stereo not given) | 89% (active) | 4% | 0 | 95% (active) | inactive | inactive | inactive | inactive |
| CCCCOC(=O)c1ccc(NC(=O)Nc2ccc(Cn3ncc(N4CCCNCC4)c(Cl)c3=O)cc2)cc1 | 74% (active) | 2% | 2 | 92% (active) | inactive | inactive | inactive | inactive |
| CC(C)CNCc1ccc(-c2ccccc2CNC2CCN(Cc3ccccc3)CC2)cc1 | 41% | 28% | -3 | 101% (active) | inactive | inactive | inactive | inactive |
| CCOc1cc(CC)ccc1C1CCN(CCCCNC(=O)c2ccc(NC(=O)c3ccc(Cl)cc3)cc2)CC1 | 58% (active) | 11% | 5 | 101% (active) | inactive | inactive | inactive | inactive |
| COc1cc(Cc2cnc(N)nc2N)c2c(c1OC)OC(C)C=C2 (stereo not given) | 1% | -1% | 6 | 87% (active) | inactive | inactive | inactive | inactive |
| CC(C)CN1CCCN(Cc2cccc(NC(=O)c3ccc(Cl)c(Cl)c3)c2)CC1 | 9% | 10% | 0 | 91% (active) | inactive | inactive | inactive | inactive |
| c1cc(CN2CCN(CCN3CCOCC3)CC2)cc(-c2cccc(-c3nc4ccccc4[nH]3)c2)c1 | 100% (active) | 29% | -2 | 100% (active) | inactive | inactive | inactive | inactive |
| O=C(Nc1cccc(CN2CCCN(Cc3ncc[nH]3)CC2)c1)c1ccc(Cl)c(Cl)c1 | 16% | 8% | 1 | 100% (active) | inactive | inactive | inactive | inactive |
| N[C@@H](CCNC1CCN(c2cccc(C(F)(F)F)c2)CC1)Cc1ccc(F)c(F)c1 | 69% (active) | 100% (active) | -1 | 101% (active) | inactive | inactive | inactive | inactive |
